Potency and affinity values are given separately. Inconclusive results are not listed. A call without a number means that no potency is given here. Calls of active or inactive are those of the source. How the calls were made is not given here.

A short description of this test: cytotoxicity in COV362 ovarian cancer cells, dose response, cytotoxicity control for PAX8 inhibitor project, cell-based, plate reader, dry powder, SA12 (AID 743144). To be noted: series mostly up to 35 µM.
Turning to `Cc1ccc(S(=O)(=O)Nc2ccc3c(c2)C(=O)N([C@H](C)CO)C[C@@H](C)[C@H](CN(C)Cc2ccc(C(F)(F)F)cc2)OCCCC[C@H](C)O3)cc1`, the outcome was inactive.

`C[C@H]1CN([C@@H](C)CO)C(=O)CCCn2nncc2CO[C@@H]1CN(C)C(=O)Nc1ccc(-c2cccs2)cc1`: the compound was called inactive.

Regarding `C[C@@H]1CN([C@H](C)CO)C(=O)CCCn2cc(nn2)CO[C@H]1CN(C)C(=O)Nc1ccc(-c2cccs2)cc1`, the compound was called inactive.

For the compound `COc1cccc(C#Cc2ccc([C@@H]3[C@H](C#N)N(C(=O)c4ccccn4)[C@H]3CO)cc2)c1`, the outcome was inactive.

On to `N#C[C@@H]1[C@@H](c2ccc(-c3ccccc3F)cc2)[C@@H](CO)N1C(=O)C1CCC1`, for which the compound was called inactive.

As for `C[C@H](CO)N1C[C@H](C)[C@@H](CN(C)Cc2ccc(C(F)(F)F)cc2)Oc2ccc(NS(=O)(=O)c3ccc(Cl)cc3)cc2CC1=O`, the compound was called inactive.

Turning to `COc1ccccc1C#Cc1ccc([C@H]2[C@@H](CO)N(C(=O)C3CCCC3)[C@H]2C#N)cc1`, the compound was classed as inactive.

Take `C[C@H](CO)N1C[C@H](C)[C@@H](CN(C)Cc2ccc(-c3ccccc3)cc2)Oc2ccc(NC(=O)C3CC3)cc2CC1=O`: the call was inactive.

Regarding `CC(C)(C)c1nnc(NC(=O)CCS(=O)(=O)c2ccccc2)s1`, the call was inactive.

The values above are taken from PubChem BioAssay AID743144 (Broad Institute, 2013).
